Several values for one entry are separate records, joined by “and”; a condition that tells them apart may be missing. Equal entries are not always repeated. Structures can show the parent of a compound that is named as a salt.
How the values were obtained:
Assay in all cases: cell viability relative to vehicle control; higher = less cytotoxic
Details in all cases: 10 µM
K562 = system: K562
Outline: (§1)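 Each screen used CRISPR-edited mutant and wild-type clones from four leukaemia lines. Compounds were acoustically dispensed at a single 10 µM dose, and CellTiter-Glo luminescence was read after 48 h with the supernatant first removed. Viability was analysed in Genedata Screener and given as percent of the on-plate vehicle control.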

MARIMO = system: MARIMO
Outline: as §1

MOLM14 = system: MOLM14
Outline: as §1

OCI-AML2 = system: OCI-AML2
Outline: as §1

| SMILES | cell viability (K562; SRSF2 genotype: SRSF2 P95H/wt) | cell viability (K562; SRSF2 genotype: SRSF2 wt/wt) [%] | cell viability (MARIMO; SRSF2 genotype: SRSF2 P95H/wt) [%] | cell viability (MARIMO; SRSF2 genotype: SRSF2 wt/wt) [%] | cell viability (MOLM14; SRSF2 genotype: SRSF2 P95H/wt) [%] | cell viability (MOLM14; SRSF2 genotype: SRSF2 wt/wt) [%] | cell viability (OCI-AML2; SRSF2 genotype: P95H/wt) [%] | cell viability (OCI-AML2; SRSF2 genotype: wt/wt) [%] |
| --- | --- | --- | --- | --- | --- | --- | --- | --- |
| COc1cc(/C=C/C(=O)CC(=O)/C=C/c2ccc(O)c(OC)c2)ccc1O [Curcumin] | 90.9% and 87% | 91.9 | 87.3 | 75.7 | 47.8 | 59.1 | 60.6 | 69.3 |
| C#CCC(Cc1cnc2nc(N)nc(N)c2n1)c1ccc(C(=O)N[C@@H](CCC(=O)O)C(=O)O)cc1 (stereo not given in full) [Pralatrexate(Folotyn)] | 98.1% and 106% | 45.8 | 109 | 108 | 102 | 73.9 | 98.6 | 104 |
| CC(=O)O[C@@H]1C[C@@]23C[C@@]24CC[C@H](O[C@@H]2OC[C@@H](O)[C@H](O)[C@H]2O)C(C)(C)[C@@H]4CC=C3[C@]2(C)C[C@@H]3OC4(C[C@@H](C)[C@@H]3[C@@]12C)OC(O)C1(C)OC41 (stereo not given in full) [Cimicifugoside] | 110% and 103% | 105 | 109 | 111 | 108 | 106 | 99 | 96 |
| CCC[C@H](NC(=O)[C@@H]1[C@H]2CCC[C@H]2CN1C(=O)[C@@H](NC(=O)[C@@H](NC(=O)c1cnccn1)C1CCCCC1)C(C)(C)C)C(=O)C(=O)NC1CC1 [Telaprevir (VX-950)] | 87.5% and 92% | 80.2 | 68.6 | 86.1 | 89.5 | 99.2 | 85.9 | 98.7 |
| CC(C)(O[C@@H]1O[C@H](CO)[C@@H](O)[C@H](O)[C@H]1O)[C@H]1Cc2cc3ccc(=O)oc3cc2O1 [Nodakenin] | 101% and 107% | 109 | 98.7 | 101 | 110 | 100 | 106 | 103 |
| Cc1cc(-c2ccc(CC(=O)Nc3ccc(-c4cccnc4)cc3)cc2)ccn1 | 77% and 83% | 86.9 | 81.5 | 86.3 | 103 | 102 | 74 | 78.9 |
| COc1cc2nc(N3CCN(C(=O)c4ccco4)CC3)nc(N)c2cc1OC [Prazosin HCl] | 99.9% and 102% | 102 | 96.8 | 103 | 101 | 97 | 102 | 95.6 |
| N=C(NCCCCCCNC(=N)NC(=N)Nc1ccc(Cl)cc1)NC(=N)Nc1ccc(Cl)cc1 [Chlorhexidine] | 14.9% and 12% | 23 | 39.3 | 34.6 | 5.12 | 4.9 | 2.08 | 6.07 |
| NCCc1ccc(O)c(O)c1 [Dopamine hydrochloride (Inotropin)] | 89% and 91.3% | 93.1 | 88.6 | 103 | 80.9 | 100 | 99.9 | 105 |
| CCOC(=O)C1=C(COCCN)NC(C)=C(C(=O)OC)C1c1ccccc1Cl (stereo not given) [Amlodipine besylate (Norvasc)] | 79.6% and 95.8% | 84.3 | 76.8 | 78.3 | 54.7 | 59.5 | 36.2 | 44.2 |
| Nc1c2c(nc3ccccc13)CCCC2 [tacrine hydrochlorid] | 101% and 110% | 112 | 100 | 113 | 103 | 105 | 122 | 94.5 |
| C[C@@H]1CC[C@@]2(NC1)O[C@H]1C[C@H]3[C@@H]4CC=C5C[C@@H](O[C@@H]6O[C@H](CO)[C@@H](O[C@@H]7O[C@@H](C)[C@H](O)[C@@H](O)[C@H]7O)[C@H](O)[C@H]6O[C@@H]6O[C@@H](C)[C@H](O)[C@@H](O)[C@H]6O)CC[C@]5(C)[C@H]4CC[C@]3(C)[C@H]1[C@@H]2C [Solamargine] | 85.3% and 85.5% | 81.8 | 51.5 | 89.6 | 81.6 | 81.6 | 91 | 87.2 |
| CC1(C)CCC2(C(=O)O)CCC3=C(C(CCl)CC4C3(C)CCC3C4(C)CC(O)C(O)C3(C)C(=O)O)C2C1 (stereo not given) [Senegenin] | 107% and 97.9% | 104 | 96.8 | 108 | 100 | 106 | 105 | 113 |
| CC1(C)CC(=O)c2c(C(F)(F)F)nn(-c3ccc(C(N)=O)c(N[C@H]4CC[C@H](OC(=O)CN)CC4)c3)c2C1 | 21.8% and 27.1% | 25.3 | 29.4 | 24.4 | 2.89 | 4.44 | 14.6 | 22.1 |
| CCN(CC)CC(O)CNc1ccc(NCC2CO2)c2c1C(=O)c1ccccc1C2=O (stereo not given) | 1.64% and 0.64% | 3.62 | 1.76 | 2.11 | 2.26 | 0.31 | 0.66 | 0.95 |
| COc1cccc(-c2cc(NCc3ccc4c(c3)OCO4)nc(N)n2)c1 [Wnt agonist 1] | 9.55% and 31.1% | 26.2 | 8.72 | 9.19 | 7.29 | 4.03 | 11 | 13.1 |
| C=CC(=O)N[C@H]1CCOC[C@H]1Nc1ncc2cc(-c3c(Cl)c(OC)cc(OC)c3Cl)ccc2n1 | 78.2% and 81.3% | 80.2 | 85.8 | 90.5 | 78.8 | 79.8 | 66.8 | 72.7 |
| COc1ccc2cc(C(=O)O)ccc2c1 [6-Methoxy-2-naphthoic acid] | 108% and 98.7% | 94.2 | 92 | 99.7 | 88.6 | 93.8 | 89.4 | 92.4 |
| O=C(CCCCCCC(=O)N/N=C/c1ccc(N(c2ccccc2)c2ccccc2)cc1)NO | 38.5% and 60.9% | 54.6 | 65.8 | 18.7 | 1.58 | 1.31 | 0.64 | 1.98 |
| Cc1ccc([N+](=O)[O-])cc1S(=O)(=O)N(C)/N=C/c1cnc2ccc(Br)cn12 | 28.6% and 22.3% | 21 | 7.47 | 3.68 | 0.68 | 0.5 | 1.7 | 17.4 |

| SMILES | cell viability (K562; SRSF2 genotype: SRSF2 P95H/wt) | cell viability (K562; SRSF2 genotype: SRSF2 wt/wt) [%] | cell viability (MARIMO; SRSF2 genotype: SRSF2 P95H/wt) [%] | cell viability (MARIMO; SRSF2 genotype: SRSF2 wt/wt) [%] | cell viability (MOLM14; SRSF2 genotype: SRSF2 P95H/wt) [%] | cell viability (MOLM14; SRSF2 genotype: SRSF2 wt/wt) [%] | cell viability (OCI-AML2; SRSF2 genotype: P95H/wt) [%] | cell viability (OCI-AML2; SRSF2 genotype: wt/wt) [%] |
| --- | --- | --- | --- | --- | --- | --- | --- | --- |
| C[C@@H]1[C@H](O)[C@@H](C)/C=C/C=C/C=C/C=C/C=C/C=C/C=C/[C@H](O[C@@H]2O[C@H](C)[C@@H](O)[C@H](N)[C@@H]2O)C[C@@H]2O[C@](O)(C[C@@H](O)C[C@@H](O)[C@H](O)CC[C@@H](O)C[C@@H](O)CC(=O)O[C@H]1C)C[C@H](O)[C@H]2C(=O)O [Amphotericin B] | 97.4% and 101% | 104 | 110 | 103 | 93.9 | 101 | 126 | 110 |
| N#CN=C(NCCCCCCOc1ccc(Cl)cc1)Nc1ccncc1 | 26.1% and 17.5% | 25.9 | 16.8 | 26.9 | 6.24 | 1.39 | 6.42 | 6.39 |
| COc1ccc(-c2cc(=O)c3c(O)cc(O)cc3o2)cc1 [Acacetin] | 106% | 99.1 | 102 | 115 | 107 | 107 | 88.7 | 102 |
| CC(C)C(C(=O)O)N1C(=O)C(=Cc2ccc(Br)cc2)SC1=S (stereo not given) | 105% | 102 | 98.4 | 105 | 100 | 100 | 102 | 109 |
| O=C(CSc1nc2c(c(=O)n1-c1ccccc1)SCC2)Nc1ccc(-c2ccccc2)cn1 | 88.8% and 93.3% | 92.7 | 100 | 98.2 | 100 | 96.8 | 93.1 | 103 |
| Cc1ccc(-n2nc(C(C)(C)C)cc2NC(=O)Nc2ccc(OCCN3CCOCC3)c3ccccc23)cc1 [BIRB 796 (Doramapimod)] | 80.2% and 83.8% | 92.3 | 81.8 | 104 | 81.4 | 88.1 | 93.7 | 101 |
| CCC1(c2c[nH]cn2)Cc2ccccc2C1 [Atipamezole] | 82.9% and 78.3% | 81.6 | 83.2 | 85.9 | 78.9 | 88.9 | 90 | 89.7 |
| COc1ccc2[nH]c([S@@+]([O-])Cc3ncc(C)c(OC)c3C)nc2c1 [NEXIUM (esomeprazole magnesium)] | 101% and 97.4% | 104 | 97 | 107 | 92 | 98.6 | 90.5 | 94.8 |
| CC1CCc2cc(F)cc3c(=O)c(C(=O)O)cn1c23 (stereo not given) [Flumequine] | 96.6% and 94.5% | 97.5 | 95.6 | 104 | 95.1 | 102 | 96.3 | 107 |
| c1cncc(CN2CCC(n3ncc4c(N5CCOCC5)nc(-c5ccc6[nH]ccc6c5)nc43)CC2)c1 | 41.8% and 44.3% | 51 | 3.19 | 6.42 | 35 | 25 | 26.2 | 29.1 |
| CCOP(=O)(OCC)C(=Cc1cc(C(C)(C)C)c(O)c(C(C)(C)C)c1)P(=O)(OCC)OCC | 77.8% and 87.5% | 84.6 | 90.4 | 93 | 88.8 | 71.6 | 90.9 | 97 |
| C[n+]1ccccc1C=NO [Pralidoxime Iodide] | 106% and 98.4% | 111 | 101 | 105 | 99.2 | 106 | 105 | 118 |
| COc1ccc(-c2coc3cc(O[C@@H]4O[C@H](CO)[C@@H](O)[C@H](O)[C@H]4O)ccc3c2=O)cc1O [Calycosin-7-O-beta-D-glucoside] | 95% and 99% | 98.5 | 93 | 105 | 112 | 110 | 97.1 | 106 |
| CCc1ccc(/C=C2/SC(=S)NC2=O)cc1 | 106% and 101% | 102 | 100 | 108 | 105 | 104 | 91 | 91.2 |
| CCCC(CCC)C(=O)O[C@H]1C[C@H]2CC[C@@H](C1)[N+]2(C)C [anisotropine methylbromide] | 101% | 104 | 106 | 107 | 98 | 101 | 106 | 93.6 |
| O=C(O)Cc1ccc(O)cc1 [4-Hydroxyphenylacetic acid] | 100% and 101% | 101 | 96.8 | 104 | 95.7 | 101 | 95.5 | 108 |
| O=C(O)COCCN1CCN(C(c2ccccc2)c2ccc(Cl)cc2)CC1 (stereo not given) [Cetirizine Dihydrochloride] | 94.7% and 100% | 98.7 | 95 | 93.1 | 94.2 | 100 | 103 | 101 |
| C/C=C(\C)C(=O)OC1c2c(ccc3ccc(=O)oc23)OC(C)(C)C1OC(=O)/C(C)=C/C (stereo not given) [Paeruptorin B] | 92.7% and 97.1% | 89.7 | 86.9 | 96.3 | 89.7 | 92.3 | 93.8 | 103 |
| COc1cc(OC)cc(N(CCNC(C)C)c2ccc3ncc(-c4cnn(C)c4)nc3c2)c1 | 5.81% and 13.7% | 12.4 | 50.6 | 54.4 | 34.8 | 34.9 | 24.7 | 31.9 |
| Cc1cc(-c2cc(C)c(NCCCS(=O)(=O)O)c(C)c2)cc(C)c1N | 106% and 93.5% | 105 | 96.3 | 111 | 100 | 108 | 99.9 | 99 |
